From the supplement of paper PMC7411054
Counter-ions that a name gives are not always drawn.

Key:
Details in all cases: treatment time: 24 h
[1] = system: A549-ACTB-RAB5A; assay: lowest phenotypically active concentration; higher = less potent
Outline: (§1)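 The reporter lines, fifteen in total and built by gene editing in A549, HepG2 and WPMY1 cells, used BFP for segmentation alongside GFP and RFP/FusionRed markers. Each was treated at 0.3, 1, 3 or 9 µM for 24 h in four wells and then imaged live, with live-cell features normalised to solvent control wells. Deviation meant ≥3 of 4 wells beyond the 95th percentile of control Euclidean distances; reproducibility meant a median replicate Pearson correlation above the 95th percentile of non-replicates. Only conditions meeting both were scored as phenotypically active.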

[2] = system: A549-GM130-SQSTM1; assay: as above
Outline: as §1

[3] = system: A549-TUBA1B-RELA; assay: as above
Outline: as §1

[4] = system: HepG2-ACTB-RAB5A; assay: as above
Outline: as §1

[5] = system: WPMY1-GM130-SQSTM1; assay: as above
Outline: as §1

[6] = system: A549-ACTB-RAB5A; assay: phenotypically active (imaging signature differs from DMSO and reproducible) at any of 0.3-9 uM (binary (1 = active, 0 = inactive)); higher = active
Outline: as §1

[7] = system: A549-CANX-COX4; assay: as above
Outline: as §1

[8] = system: A549-GM130-SQSTM1; assay: as above
Outline: as §1

[9] = system: A549-TP53BP1-CLTA; assay: as above
Outline: as §1

[10] = system: A549-TUBA1B-RELA; assay: as above
Outline: as §1

[11] = system: HepG2-ACTB-RAB5A; assay: as above
Outline: as §1

[12] = system: HepG2-CANX-COX4; assay: as above
Outline: as §1

[13] = system: HepG2-GM130-SQSTM1; assay: as above
Outline: as §1

[14] = system: HepG2-TP53BP1-CLTA; assay: as above
Outline: as §1

[15] = system: HepG2-TUBA1B-RELA; assay: as above
Outline: as §1

[16] = system: WPMY1-ACTB-RAB5A; assay: as above
Outline: as §1

[17] = system: WPMY1-CANX-COX4; assay: as above
Outline: as §1

[18] = system: WPMY1-GM130-SQSTM1; assay: as above
Outline: as §1

[19] = system: WPMY1-TP53BP1-CLTA; assay: as above
Outline: as §1

[20] = system: WPMY1-TUBA1B-RELA; assay: as above
Outline: as §1

Row | SMILES | lowest phenotypically active concentration [1] | lowest phenotypically active concentration [2] | lowest phenotypically active concentration [3] | lowest phenotypically active concentration [4] | lowest phenotypically active concentration [5] | phenotypically active [6] | phenotypically active [7] | phenotypically active [8] | phenotypically active [9] | phenotypically active [10] | phenotypically active [11] | phenotypically active [12] | phenotypically active [13] | phenotypically active [14] | phenotypically active [15] | phenotypically active [16] | phenotypically active [17] | phenotypically active [18] | phenotypically active [19] | phenotypically active [20]
1 | C=C1C(=O)O[C@@H]2[C@H]3O[C@]3(C)CCC=C(C)CC[C@@H]12 [Parthenolide] | 9 µM | 9 µM | 9 µM | 9 µM | 9 µM | 1 (active) | 1 (active) | 1 (active) | 0 (inactive) | 1 (active) | 1 (active) | 1 (active) | 1 (active) | 0 (inactive) | 0 (inactive) | 1 (active) | 1 (active) | 1 (active) | 0 (inactive) | 1 (active)
2 | COc1cc2ncnc(Nc3cccc(Br)c3)c2cc1OC | 3 µM | 9 µM | 3 µM | – | 9 µM | 1 (active) | 1 (active) | 1 (active) | 1 (active) | 1 (active) | 0 (inactive) | 0 (inactive) | 1 (active) | 1 (active) | 1 (active) | 0 (inactive) | 1 (active) | 1 (active) | 1 (active) | 0 (inactive)
3 | COc1cc2c(cc1NS(=O)(=O)c1ccc(Br)cc1C)n(C)c(=O)n2C | 3 µM | – | – | 9 µM | – | 1 (active) | 1 (active) | 0 (inactive) | 1 (active) | 0 (inactive) | 1 (active) | 1 (active) | 1 (active) | 0 (inactive) | 1 (active) | 0 (inactive) | 0 (inactive) | 0 (inactive) | 0 (inactive) | 0 (inactive)
4 | CCCCc1oc2ccc(NS(C)(=O)=O)cc2c1C(=O)c1ccc(OCCCN(CCCC)CCCC)cc1 [dronedarone] | 3 µM | 3 µM | 3 µM | 9 µM | – | 1 (active) | 1 (active) | 1 (active) | 0 (inactive) | 1 (active) | 1 (active) | 0 (inactive) | 1 (active) | 1 (active) | 1 (active) | 1 (active) | 1 (active) | 0 (inactive) | 1 (active) | 1 (active)
5 | O=c1c(-c2ccc(O)cc2)coc2cc(O[C@@H]3O[C@H](CO)[C@@H](O)[C@H](O)[C@H]3O)cc(O)c12 [Genistin] | 9 µM | – | 9 µM | – | – | 1 (active) | 1 (active) | 0 (inactive) | 1 (active) | 1 (active) | 0 (inactive) | 0 (inactive) | 0 (inactive) | 0 (inactive) | 0 (inactive) | 1 (active) | 1 (active) | 0 (inactive) | 1 (active) | 0 (inactive)
6 | Nc1ncnc2[nH]nc(Nc3ccc(F)cc3)c12 | 9 µM | – | 9 µM | 9 µM | 3 µM | 1 (active) | 1 (active) | 0 (inactive) | 0 (inactive) | 1 (active) | 1 (active) | 0 (inactive) | 1 (active) | 1 (active) | 1 (active) | 1 (active) | 1 (active) | 1 (active) | 1 (active) | 1 (active)
7 | CC(C)n1c(/C=C/[C@@H](O)C[C@@H](O)CC(=O)O)c(-c2ccc(F)cc2)c2ccccc21 [fluvastatin] | 1 µM | 9 µM | – | 1 µM | 1 µM | 1 (active) | 1 (active) | 1 (active) | 1 (active) | 0 (inactive) | 1 (active) | 1 (active) | 1 (active) | 1 (active) | 1 (active) | 1 (active) | 1 (active) | 1 (active) | 1 (active) | 1 (active)
8 | c1cc(-c2cc(C3CCNCC3)[nH]n2)ccn1 | 9 µM | 3 µM | 9 µM | – | – | 1 (active) | 1 (active) | 1 (active) | 0 (inactive) | 1 (active) | 0 (inactive) | 1 (active) | 0 (inactive) | 0 (inactive) | 0 (inactive) | 1 (active) | 1 (active) | 0 (inactive) | 0 (inactive) | 0 (inactive)
9 | OCc1cc(C(O)CNCCCCCCOCCCCc2ccccc2)ccc1O (stereo unspecified) [salmeterol] | 9 µM | 9 µM | 9 µM | 9 µM | 1 µM | 1 (active) | 1 (active) | 1 (active) | 0 (inactive) | 1 (active) | 1 (active) | 0 (inactive) | 1 (active) | 1 (active) | 1 (active) | 1 (active) | 1 (active) | 1 (active) | 1 (active) | 1 (active)
10 | Cc1nnc(-c2ccc3occ(-c4ccc(S(C)=O)cc4)c3c2)o1 (stereo unspecified) | 9 µM | 9 µM | – | 9 µM | 9 µM | 1 (active) | 1 (active) | 1 (active) | 1 (active) | 0 (inactive) | 1 (active) | 1 (active) | 1 (active) | 0 (inactive) | 1 (active) | 1 (active) | 1 (active) | 1 (active) | 1 (active) | 0 (inactive)
11 | O=S(=O)(c1cccc2c(O)nccc12)N1CCCNCC1 [HA 1100 hydrochloride] | 3 µM | – | 9 µM | 9 µM | 9 µM | 1 (active) | 1 (active) | 0 (inactive) | 1 (active) | 1 (active) | 1 (active) | 1 (active) | 1 (active) | 1 (active) | 0 (inactive) | 1 (active) | 1 (active) | 1 (active) | 1 (active) | 1 (active)
